Screening data as filed in PubChem.
A selection: hits, their analogues and other compounds. The true share with any hit is near 1.8%.
SDO1 yeast rescue – growth rescue of sdo1-depleted yeast, primary screen, S. cerevisiae, bone marrow failure model; z-score at 10 µM; S. cerevisiae sdo1-depleted JHY4D growth rescue, OD600 30 h; stronger effect = higher value; pdr5 snq2 efflux-pump mutant strain; AID 817, 2007; 0.21% of 140,000 active;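 active = z-score above 3 at both the 24 hr and the 30 hr optical density reads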
Measles CPE – compounds protecting cells from measles virus cytopathic effect, primary screen, measles RdRp inhibitor project, single point, MLSMR library, absorbance; AID 841, 2007; protection (pct of control), % at 4 µM; 1.5% of 140,000 active; Measles virus-infected cells, CPE protection; in the data active = protection mostly above about 24%, no sharp cut-off; inactive = mostly below about 26%
Phagocytosis inh – inhibitors of macrophage phagocytosis, primary screen, imaging, J774A.1 cells, IgG beads | J774A.1 macrophage IgG-bead phagocytosis | inhibition, % at 5 µM | AID 1029, 2008 | 0.07% of 110,000 active;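 active = inhibition above the mean of the plate negative controls plus 5 SD, cut at about 13% in these data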;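 note: phagocytic index as fraction of beads internalized from green versus red external bead signal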
Each line names hits and unclear results; the compound was inactive in the other large screens; [ ] = remark or other dose.

Cc1ccc(N(Cc2cc3cc(C)ccc3[nH]c2=O)S(=O)(=O)c2ccccc2)cc1	none
CC(C)=CCCC(C)NC(=O)NC1CCCCC1 (configuration not stated)	Measles CPE 26.8 (no result: Phagocytosis inh)
CCn1c(SCC(=O)c2cc(OC)ccc2OC)nnc1C1CC1	none (no result: SDO1 yeast rescue, Measles CPE)
CCn1c(SCc2nnc(-c3ccccc3)o2)nnc1-c1ccc(S(=O)(=O)N2CCCC2)cc1	Measles CPE 55.5
Cc1cc(C)c2cc(CN(Cc3cccnc3)C(=O)c3ccc(F)cc3)c(Cl)nc2c1	none (no result: Phagocytosis inh)
CC1=CS/C(=C(/C#N)C(=O)N2CCOCC2)N1c1ccccc1	none
O=[N+]([O-])c1cc(Oc2cccnc2)cc([N+](=O)[O-])c1	Measles CPE 54.9
COc1ccc(Cl)cc1S(=O)(=O)N1CCN(C(=O)c2ccco2)CC1	none
O=c1[nH]cnc2c1sc1nc(-c3ccccc3)c3c(c12)CCCC3	none
COc1ccc(C(C)NC(=O)c2cccc([N+](=O)[O-])c2)cc1OC (configuration not stated)	none
CCOC(=O)CSc1nnc([C@@H](NC(=O)OC(C)(C)C)C(C)C)o1	none
CC1=C(C(=O)Nc2ccccc2)C(c2ccncc2)C(C#N)=C(SCC(=O)NC2CC2)N1 (configuration not stated)	Measles CPE 34.2
COC(=O)c1ccc(Cl)c(NC(=O)CN2CCN(Cc3ccccc3)CC2)c1	Measles CPE 35.9
CC1Cc2cc(-c3csc(NC(=O)Cc4ccccc4)n3)ccc2N1S(C)(=O)=O (configuration not stated)	Measles CPE 71.3
Cc1cc(C(=O)OCC(=O)NC(=O)NC(C)(C)C)c(C)o1	none
Cc1ccc(CSCCNS(=O)(=O)c2ccccc2)cc1	none
O=C1CC(NC23CC4CC(CC(C4)C2)C3)C(=O)N1c1ccc2c(c1)OCO2 (configuration not stated)	Measles CPE 31.5
O=C(Cn1cnc2c(oc3ccccc32)c1=O)NCc1ccccc1	none
O=C1CC(N2CCCCCC2)C(=O)N1c1ccc2c(c1)OCO2 (configuration not stated)	none
O=C1CC(SC(=Nc2ccccc2)Nc2ccccc2)C(=O)N1c1cccc2ccccc12 (configuration not stated)	none (no result: Phagocytosis inh)
CCOC(=O)c1sc(NC(=O)CSc2nc3ccccc3s2)c(C(=O)OCC)c1C	Measles CPE 40
CC1(C)C(c2cccs2)=[N+]([O-])C2(CCCCC/C2=N\NC(N)=O)N1O (configuration not stated)	Measles CPE 30.4
CS(=O)(=O)N1CCc2cc(-c3csc(NC(=O)C(c4ccccc4)c4ccccc4)n3)ccc21	none (no result: Phagocytosis inh)
O=C(Nc1ccc2c(c1)OCO2)C1CCN(S(=O)(=O)Cc2ccccc2)CC1	none
CC(C)c1ccccc1NC1=CC(=O)CC(C)(C)C1	none
O=C(Cn1cnc2c(nnn2Cc2ccc(F)cc2)c1=O)NCC1CCCO1 (configuration not stated)	none (no result: Phagocytosis inh)
O=C(COc1ccccc1)N/N=C/c1ccc(O[C@@H]2O[C@H](CO)[C@@H](O)[C@H](O)[C@H]2O)cc1	none
CC1CCN(C(=S)c2ccc([N+](=O)[O-])cc2)CC1	none
CSc1cccc(NC(=O)Cn2cccc2)c1	Measles CPE 79.8 (no result: Phagocytosis inh)
Cc1ccccc1NC1=C(C(=O)c2ccccc2)N(C)S(=O)(=O)c2ccccc21	none (no result: Phagocytosis inh)
CC(=O)NC(Cc1ccccc1)C(=O)N1CCN(C(=O)c2ccco2)CC1 (configuration not stated)	Measles CPE 36
COc1cccc(C2CC(c3ccc(C)cc3)Nc3nc(N)nn32)c1 (configuration not stated)	Measles CPE 39.9
Cc1ccc(CNC(=O)Cn2c(=O)c3sccc3n(Cc3ccc([N+](=O)[O-])cc3)c2=O)cc1	none
O=C(N/N=C\C=C\c1ccc2c(c1)OCO2)C1COc2cc3ccccc3cc2O1 (configuration not stated)	Measles CPE 37.2
O=C(CN1CCOCC1)Nc1ccccc1Cl	Measles CPE 59.8
CC1S/C(=N/N=C/c2ccco2)NC1=O (configuration not stated)	none
NC(=S)Nc1cccc2cccnc12	none (no result: Phagocytosis inh)
CC1(C)CC(=O)c2cc(C(=O)O)c(=O)n(-c3ccccc3)c2C1	none (no result: Phagocytosis inh)
CC1CCN(C(=O)N2c3ccccc3Sc3ccccc32)CC1	none
O=C(Nc1ccc2c(c1)OCO2)NC1CCN(Cc2ccccc2)CC1	Phagocytosis inh 27.6[artifact]
CN1CCC(=NNC(=O)C(=O)NC2CCCCC2)CC1	none
COc1cccc(OC)c1C(=O)N1CCN(Cc2ccc3c(c2)OCO3)CC1	none
COC(=O)c1nn(-c2c(C)n(C)n(-c3ccccc3)c2=O)cc1O	none
Cc1cccc2nc(C(F)(F)F)nc(=O)n12	Measles CPE 42.7
OCCOCCn1c2ccccc2c2ccccc21	none
Cc1cc(C(=O)NCC(c2ccco2)N(C)C)no1 (configuration not stated)	Measles CPE 66.3
NC(=O)C1(N2CCCCC2)CCN(C(=O)CSc2nc3ccccc3[nH]2)CC1	Measles CPE 41 (no result: Phagocytosis inh)
Cc1nc(N)sc1N=Nc1ccc(F)cc1	none (no result: Phagocytosis inh)
O=C1CCCN1CCC1CCN(C2CC(=O)N(Cc3ccc(N4CCCC4=O)cc3)C2=O)CC1 (configuration not stated)	none
CCOC(=O)NC(=S)c1ccc[nH]1	none
Cc1cccc(Sc2ccc([N+](=O)[O-])cc2[N+](=O)[O-])n1	Measles CPE 38.7
CC1CCN(C(=O)c2ccccc2NC(=O)c2cccc(S(=O)(=O)N3CCOCC3)c2)CC1	none
OC(COCC(F)(F)C(F)(F)C(F)(F)C(F)F)Cn1c2ccc(Cl)cc2c2cc(Cl)ccc21 (configuration not stated)	none
COc1cc(-c2nnc(-c3ccco3)o2)ccc1OCc1ccccc1	none (no result: Phagocytosis inh)
COc1ccc(-c2ccc(/C=C3/C(=N)N4C(C)=CSC4=NC3=O)o2)c([N+](=O)[O-])c1	none
CN(Cc1ccccc1)C(=O)c1ccc([N+](=O)[O-])o1	none
O=C(OCC(=O)N1CCCC1)c1cncc(Br)c1	Measles CPE 43.1
N#CCCN1CCN(S(=O)(=O)c2ccc(S(=O)(=O)N3CCCCCC3)cc2)CC1	none
COc1ccc(NS(=O)(=O)c2ccc(NC(=S)NC(=O)c3ccc(Br)cc3)cc2)nn1	none
COc1cc(S(=O)(=O)N(C)C)ccc1F	none (no result: Phagocytosis inh)
COc1ccc(CC(=O)NCCc2ccc(S(N)(=O)=O)cc2)cc1	none
O=C(Nc1cnn(Cc2ccc(Cl)c(Cl)c2)c1)c1nc2ncccn2n1	none
Cc1cccc(OCC(=O)NNC(=O)c2cc3ccccc3oc2=O)c1	Measles CPE 43.4 (no result: Phagocytosis inh)
CC(=O)NN1C(=O)/C(=C/c2ccc(C(C)C)cc2)SC1=S	none
O=C(CCC(=O)NCCCc1ccccc1)NCCCc1ccccc1	none
COc1cc(Cl)c(C)cc1NC(=O)c1cc(S(=O)(=O)N(C)C)ccc1N1CCCC1	none
Cn1c(N2CCN(C(=O)C34CC5CC(CC(C5)C3)C4)CC2)nc2ccccc21	none (no result: SDO1 yeast rescue, Measles CPE)
N#Cc1c(N)nc2c(c1N)CC(=O)N2c1ccc(Cl)cc1	none
O=C1NC(=O)C2(COC(c3ccccc3Cl)OC2)S1 (configuration not stated)	none
